The values that follow come from the supplement of paper PMC8728848.

This is one part of a sample in which the strongest signals are shown more often than they occur.

Chain of PILRb (Mus musculus), Q2YSF2 (Q2YSF2 entry or part of it): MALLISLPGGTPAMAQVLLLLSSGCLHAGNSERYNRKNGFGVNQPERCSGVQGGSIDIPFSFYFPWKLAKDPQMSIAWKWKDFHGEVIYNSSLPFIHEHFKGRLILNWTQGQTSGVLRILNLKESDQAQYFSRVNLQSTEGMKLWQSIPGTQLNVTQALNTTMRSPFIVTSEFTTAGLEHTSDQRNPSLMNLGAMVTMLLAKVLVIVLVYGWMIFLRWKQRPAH
Chain of C3b (Homo sapiens), P01024 (P01024 23-667): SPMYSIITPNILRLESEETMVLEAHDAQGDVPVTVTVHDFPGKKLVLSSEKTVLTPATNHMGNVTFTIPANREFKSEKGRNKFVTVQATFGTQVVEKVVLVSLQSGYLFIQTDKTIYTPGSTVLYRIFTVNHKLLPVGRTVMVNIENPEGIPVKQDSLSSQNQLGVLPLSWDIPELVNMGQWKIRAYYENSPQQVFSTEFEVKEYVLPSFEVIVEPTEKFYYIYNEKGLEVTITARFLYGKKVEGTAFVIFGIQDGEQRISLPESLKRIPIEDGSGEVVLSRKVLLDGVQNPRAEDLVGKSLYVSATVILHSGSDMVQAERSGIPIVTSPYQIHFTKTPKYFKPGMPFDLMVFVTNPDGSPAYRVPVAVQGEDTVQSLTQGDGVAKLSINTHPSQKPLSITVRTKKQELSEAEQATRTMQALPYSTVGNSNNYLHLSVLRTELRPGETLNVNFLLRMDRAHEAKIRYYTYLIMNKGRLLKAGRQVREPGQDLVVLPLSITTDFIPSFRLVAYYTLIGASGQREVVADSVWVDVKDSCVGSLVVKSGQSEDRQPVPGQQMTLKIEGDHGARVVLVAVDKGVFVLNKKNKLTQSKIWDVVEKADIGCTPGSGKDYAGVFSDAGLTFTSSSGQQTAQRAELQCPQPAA
Chain of Aggrecan (Rattus norvegicus), NP_071526 (chain, as listed by the source): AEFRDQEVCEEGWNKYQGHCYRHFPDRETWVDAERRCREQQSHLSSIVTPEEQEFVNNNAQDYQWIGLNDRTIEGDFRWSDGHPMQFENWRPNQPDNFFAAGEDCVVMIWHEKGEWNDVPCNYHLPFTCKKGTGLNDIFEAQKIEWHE

The subject of the assay is Fuc(a1-2)Gal(b1-3)GalNAc(b1-3)Gal(a1-4)Gal(b1-4)Glc. The assay can be described thus: glycan array binding signal (z-score within array); higher = stronger binding. The following applies: glycan notation: IUPAC condensed, linker removed. The gist of the method: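 Glycan array data were curated from 3228 arrays in the Consortium for Functional Glycomics database and kept only where the protein sequence was available. Glycan names were converted to IUPAC-condensed notation, and columns mapping to the same glycan were averaged. The binding signal is a within-array Z-score, averaged across arrays of the same protein sequence at different concentrations or buffers and across linkers. Negative Z-scores can be read as non-binding.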
For PILRb (Mus musculus), Q2YSF2, the “glycan array binding signal (z-score)” value was -0.245.

For C3b (Homo sapiens), P01024, the “glycan array binding signal (z-score)” value came to 0.194. To Aggrecan (Rattus norvegicus), NP_071526 belongs -0.123.
